Laboratory results from article PMC5540273 (PLoS ONE, 2017).

tested on: FGFR2; conditions: concentration: 1 μM, replicates: in singlicate; n = 1
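Further: KINOMEscan kinase panel screen.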

Structure (SMILES) | %Inh [%]
Cl.Oc1cccc(Nc2ccnc3cc(-c4ccncc4)ccc23)c1 [GW494601] | 0
CCc1nc(-c2cccc(C)c2)c(-c2ccnc(NCc3ccccc3)c2)s1 | 8
CN(C(=O)c1ccc(-c2cc(-c3c[nH]nc3-c3ccccn3)ccn2)cc1)C1CCOCC1 [GW810083] | 0
O=C(NOCC1CC1)c1ccc(F)c(F)c1Nc1ccc(I)cc1Cl | 0
N#Cc1ccc(-c2cc(-c3c[nH]nc3-c3ccccn3)ccn2)cc1 [GW693028] | 0
CN1c2ccc(CNc3ccc(F)cc3)cc2-c2c(cnn2C)S1(=O)=O | 0
O=c1cc(N2CCOCC2)nc2n(Cc3cccc(C(F)(F)F)c3)ccn12 [GSK2297543] | 0
O=C(NCCNc1ccnc(Nc2ccc(F)cc2)n1)Nc1ccccc1F [GSK1379880] | 0
COc1cc2c(cc1OC[C@@H](O)CO)ncc1c3ccc(C#N)cc3[nH]c21 | 0
CCCCCc1nc2c(N)ncnc2n1CCCCC [SKF-97255] | 0
O=C(Nc1cccc(-c2nn3ncccc3c2-c2ccnc(Nc3cccc(C(F)(F)F)c3)n2)c1)c1c(F)cccc1F [GSK299495] | 0
O=c1cc(N2CCOCC2)nc2n(Cc3cccc4ccccc34)ccn12 [GSK2333389] | 0
Cc1c(Cn2c(C)nn3c(=O)cc(N4CCOC(C)C4)nc23)cccc1C(F)(F)F (centres unmarked) [GSK2344444] | 0
O=C1NC(=O)C(N2CCc3ccccc32)=C1c1cccc(Cl)c1 [SB-408010] | 15
